Many of the other results were omitted from the sample, so the strongest signals are more common in it than they were.
Experiments:
Experiment in all cases: glycan array binding signal (z-score within array); higher = stronger binding
Conditions in all cases: glycan notation: IUPAC condensed, linker removed
Gal6S(b1-3)GlcNAc = target: Gal6S(b1-3)GlcNAc
How it was run: (§1)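 Columns mapping to the same glycan were averaged after glycan names were converted to IUPAC-condensed notation. The data come from 3228 arrays in the Consortium for Functional Glycomics database, limited to those with an available protein sequence. Binding is reported as a within-array Z-score averaged across arrays of one protein sequence and across linkers.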

[1] = target: GalNAc(b1-3)Gal(a1-6)Gal(b1-4)Glc
How it was run: as §1

Glc(b1-4)Glc = target: Glc(b1-4)Glc
How it was run: as §1

[2] = target: GlcNAc(b1-2)[GlcNAc(b1-4)]Man(a1-3)[GlcNAc(b1-4)][GlcNAc(b1-2)[GlcNAc(b1-6)]Man(a1-6)]Man(b1-4)GlcNAc(b1-4)GlcNAc
How it was run: as §1

[3] = target: GlcNAc(b1-3)Gal(b1-4)GlcNAc(b1-3)Gal(b1-4)GlcNAc(b1-3)Gal(b1-4)GlcNAc(b1-3)Gal(b1-4)GlcNAc(b1-2)[GlcNAc(b1-3)Gal(b1-4)GlcNAc(b1-3)Gal(b1-4)GlcNAc(b1-3)Gal(b1-4)GlcNAc(b1-3)Gal(b1-4)GlcNAc(b1-6)]Man(a1-6)[GlcNAc(b1-3)Gal(b1-4)GlcNAc(b1-3)Gal(b1-4)GlcNAc(b1-3)Gal(b1-4)GlcNAc(b1-3)Gal(b1-4)GlcNAc(b1-2)Man(a1-3)]Man(b1-4)GlcNAc(b1-4)[Fuc(a1-6)]GlcNAc
How it was run: as §1

[4] = target: GlcNAc(b1-3)Gal(b1-4)GlcNAc(b1-6)[GlcNAc(b1-3)]Gal(b1-4)GlcNAc
How it was run: as §1

[5] = target: GlcNAc(b1-3)[GlcNAc(b1-4)][GlcNAc(b1-6)]GlcNAc
How it was run: as §1

[6] = target: GlcNAc6S(b1-3)Gal(b1-4)GlcNAc
How it was run: as §1

[7] = target: Man(a1-2)Man(a1-3)[Man(a1-2)Man(a1-6)]Man(a1-6)[Man(a1-2)Man(a1-2)Man(a1-3)]Man
How it was run: as §1

[8] = target: Neu5Ac(a2-3)Gal(b1-3)GlcNAc(b1-6)GalNAc
How it was run: as §1

[9] = target: Neu5Ac(a2-3)Gal(b1-3)[Fuc(a1-4)]GlcNAc(b1-3)Gal(b1-3)[Fuc(a1-4)]GlcNAc
How it was run: as §1

[10] = target: Neu5Ac(a2-3)Gal(b1-3)[GlcNAc(b1-6)]GalNAc
How it was run: as §1

[11] = target: Neu5Ac(a2-3)Gal(b1-4)GlcNAc(b1-2)Man
How it was run: as §1

[12] = target: Neu5Ac(a2-3)Gal(b1-4)[Fuc(a1-3)]GlcNAc(b1-3)Gal
How it was run: as §1

[13] = target: Neu5Ac(a2-3)[GalNAc(b1-4)]Gal(b1-4)GlcNAc(b1-3)GalNAc
How it was run: as §1

[14] = target: Neu5Ac(a2-6)Gal(b1-4)GlcNAc(b1-2)Man
How it was run: as §1

[15] = target: Neu5Ac(a2-6)Gal(b1-4)GlcNAc(b1-2)Man(a1-3)[Neu5Ac(a2-6)Gal(b1-4)GlcNAc(b1-2)Man(a1-6)]Man(b1-4)GlcNAc(b1-4)GlcNAc
How it was run: as §1

[16] = target: Neu5Ac(a2-6)Gal(b1-4)GlcNAc(b1-2)Man(a1-6)[GlcNAc(b1-2)Man(a1-3)]Man(b1-4)GlcNAc(b1-4)GlcNAc
How it was run: as §1

[17] = target: Neu5Ac(a2-6)Gal(b1-4)GlcNAc(b1-3)Gal(b1-4)GlcNAc(b1-3)Gal(b1-4)GlcNAc(b1-2)Man(a1-3)[Neu5Ac(a2-6)Gal(b1-4)GlcNAc(b1-3)Gal(b1-4)GlcNAc(b1-3)Gal(b1-4)GlcNAc(b1-2)Man(a1-6)]GalNAc
How it was run: as §1

[18] = target: Neu5Ac(a2-6)Gal(b1-4)GlcNAc(b1-3)Gal(b1-4)GlcNAc(b1-3)[Neu5Ac(a2-6)Gal(b1-4)GlcNAc(b1-3)Gal(b1-4)GlcNAc(b1-6)]GalNAc
How it was run: as §1

[19] = target: Neu5Ac(a2-6)Gal(b1-4)GlcNAc(b1-6)GalNAc
How it was run: as §1

Neu5Ac(a2-8)Neu5Ac = target: Neu5Ac(a2-8)Neu5Ac
How it was run: as §1

[20] = target: Neu5Ac(a2-8)Neu5Ac(a2-8)Neu5Ac(a2-3)[GalNAc(b1-4)]Gal(b1-4)Glc
How it was run: as §1

[21] = target: Neu5Gc(a2-3)Gal(b1-3)GlcNAc
How it was run: as §1

[22] = target: Neu5Gc(a2-8)Neu5Gc(a2-3)Gal(b1-4)GlcNAc
How it was run: as §1

B1: CcfD (Bacteroides fragilis), Q5L9G4 (protein)
chain: MKKQNSIYTLLIALLCFVSSCDYLGVSDQLAGGLQNTEQVFDNVSYTKRWYANVFAGIPDYSGINSVNVGAFKNPWTGMCDELVVGYGNSSKYNNSDRNAANMGFHRYGDCYKYIRQANIFLQKAHPIMTTGTQGDQLLEDELTQMKANVRFMRAFYHYLLFEQYGPIILVKDKIYNATEDQDVPRNTVDEVIEYIDSELTAVASELTQEPIFEDKDYRAWPTKGVALAVRAKLWLYAASPLLNGGYREALSVTNPDGTRLFPDYDAGKWEKALAACKDFIDYAEAGRYELYKEYKDDNGAVIDPDKSVYNLFQKYTHEIIWATANNDWGGMNGDAFDRRIAPRCEKNGLGSTGVTQELVDAFYMKDGFPVSATAYLPQSTLYQEEGYGTYKDQNDNFSKKYTNVTVSNRYLNREPRFYNTVFFNGRQWPVSCNQVLFYNGGNSGVQEGQATLTGYMLFKRFNRSVSLTNPGVASQFRPSIIFRLADFYLMYAEAANEVNPNDARVLKYLNLVRERAGLPDIETLNPAIRGNQELQRAAIQRERQIELATEGQRYFDVRRWMIADKNGEGRQNGYVHGMNVRGESNDKEDFNRIVEASQIVFNRKMYLYPMPDSEMRKTKNLVQNPGW
- glycan array binding signal (z-score) (Gal6S(b1-3)GlcNAc): 1.26
- glycan array binding signal (z-score) [1]: -0.64
- glycan array binding signal (z-score) (Glc(b1-4)Glc): 1.59
- glycan array binding signal (z-score) [2]: -0.548
- glycan array binding signal (z-score) [3]: 6.49
- glycan array binding signal (z-score) [4]: 0.069
- glycan array binding signal (z-score) [5]: 2.83
- glycan array binding signal (z-score) [6]: -0.516
- glycan array binding signal (z-score) [7]: 2.93
- glycan array binding signal (z-score) [8]: -0.64
- glycan array binding signal (z-score) [9]: -0.68
- glycan array binding signal (z-score) [10]: 0.22
- glycan array binding signal (z-score) [11]: -0.338
- glycan array binding signal (z-score) [12]: 0.036
- glycan array binding signal (z-score) [13]: 0.036
- glycan array binding signal (z-score) [14]: -0.522
- glycan array binding signal (z-score) [15]: 0.561
- glycan array binding signal (z-score) [16]: 4.06
- glycan array binding signal (z-score) [17]: 2.39
- glycan array binding signal (z-score) [18]: 2.75
- glycan array binding signal (z-score) [19]: -1.06
- glycan array binding signal (z-score) (Neu5Ac(a2-8)Neu5Ac): -0.378
- glycan array binding signal (z-score) [20]: -0.936
- glycan array binding signal (z-score) [21]: -0.456
- glycan array binding signal (z-score) [22]: -1.19
